Rows were chosen to be rich in hits. Some 21% of all compounds tested hit in one or more screens of this group.
Pf growth 96h: P. falciparum growth inhibition at 96 hour, primary screen for plastid delayed-death inhibitors | P. falciparum luciferase reporter growth, 96 h | Potency, µM (series often up to 28.7 µM), for the others: at the highest dose activity change, negative = inhibition, most hits filed as inhibitors | actives 6.9% (n = 320,000) | AID 504834; further: potency means the concentration at half of the fitted maximal effect; on the % scale 0 is the no-effect control and ±100 the full control effect
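Cell-based qHTS: luciferase-tagged P. falciparum in erythrocytes (2% hematocrit, 0.05% parasitemia final) incubated with compounds for 96 hours, 37 C, 5% CO2; luciferase detection reagent then added and luminescence measured.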
Shiga inhibitor: inhibitors of Shiga toxin in Vero cells. Vero cells, Shiga toxin protein synthesis inhibition reporter. inhibition, % at 38.7 µM. actives 9.2% (n = 290,000). AID 2315; in the data active means inhibition mostly above about 28%, no sharp cut-off; inactive means mostly below about 43%; further: 0% is about no effect
NS1 inh: blocks influenza NS1 protein function; Potency, µM (top dose mostly 46.1 µM), for inactives: top-dose activity, positive = more growth; actives 0.4% (n = 270,000); calls by dose curve; further: potency means the concentration at half of the fitted maximal effect; actives are rising curves; nearly all actives have a fitted effect of over 50% in size
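S. cerevisiae expressing influenza A NS1, grown in glucose, washed, then diluted 1:100 into pH 6.0 -URA galactose medium with 23 nl compound. Growth recovery read as OD600; NS1-free strain serves as control.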
FBPA Giardia inh: blocks Giardia fructose-bisphosphate aldolase activity; Potency, µM (titrated, usually from 59.6 µM), inactives show at the top dose activity, negative = inhibition, usual class: inhibitors; A8B2U2; purified Giardia FBPA; AID 2451; actives 0.71% (n = 290,000); further: potency means the concentration at half of the fitted maximal effect; on the % scale 0 is the no-effect control and ±100 the full control effect; nearly all actives have a fitted effect of over 55% in size
Target sequence (A8B2U2 whole entry, looked up): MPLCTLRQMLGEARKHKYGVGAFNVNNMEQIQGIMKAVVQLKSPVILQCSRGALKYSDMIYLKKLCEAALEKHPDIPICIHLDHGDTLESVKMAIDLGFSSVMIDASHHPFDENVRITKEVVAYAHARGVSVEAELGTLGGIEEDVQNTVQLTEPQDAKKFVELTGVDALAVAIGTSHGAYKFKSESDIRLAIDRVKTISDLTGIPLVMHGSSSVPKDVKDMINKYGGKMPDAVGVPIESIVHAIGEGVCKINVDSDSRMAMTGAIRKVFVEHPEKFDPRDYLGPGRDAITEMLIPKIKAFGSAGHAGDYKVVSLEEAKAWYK
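40 nM FBPA preincubated 10 min at RT with compound (up to 57.5 uM final), then substrate plus GAPDH/TPI/NAD/arsenate coupling and diaphorase/resazurin added. Fluorescence read after 20 min at RT, 525/598 nm.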
Pf growth 48h: P. falciparum growth inhibition at 48 hours (one generation). P. falciparum luciferase growth in erythrocytes, 48 h. Potency, µM (titrated, usually from 28.7 µM), without a hit: at the top dose activity change, negative = inhibition, hits mostly inhibitors. actives 5.9% (n = 310,000); further: potency means the concentration at half of the fitted maximal effect; on the % scale 0 is the no-effect control and ±100 the full control effect
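Erythrocytes infected with P. falciparum carrying an integrated firefly luciferase reporter (2% hematocrit, 0.1% parasitemia final) were exposed to compounds in RPMI 1640 with 0.5% Albumax at 37 C, 5% CO2. Growth inhibition was scored as reduced luminescence.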
Cycloheximide cs: affects cycloheximide protein synthesis inhibition readout, counter-screen; actives 12% (n = 300,000); max response, %; cell reporter, cycloheximide protein synthesis inhibition counterscreen; in the data active means max response mostly above about 13%, no sharp cut-off; inactive means mostly below about 14%; further: read at 38.3 µM for the half of the compounds with a filed dose; 0% is about no effect
Numbers without * were called inactive; ? = inconclusive; / = not tested or not shown; [ ] = remark or other dose. Unless noted, the call rests on the fitted dose curve; in most records, active means well fitted curve in the direction sought with a large enough effect; inconclusive means small, poorly fitted or top-dose-only effect, or another doubt; inactive means no such curve, though single readings can be large; an effect the other way counts as inactive or inconclusive.

SMILES | Pf growth 96h | Shiga inhibitor | NS1 inh | FBPA Giardia inh | Pf growth 48h | Cycloheximide cs
COc1ccc(C(=O)N2CCCC(Nc3ccc(C)c(C)c3)C2)c(OC)n1 (centres undefined) | -17.7% | -5.0 | -10.3% | -7.2% | 6.8% | 9.6
C[C@](N)(COP(=O)(O)O)C(=O)O | / | / | / | -16.2% | / | /
COc1cc(CN2CCCC(N3CCc4ccccc4C3)C2)c(Cl)cc1O (centres undefined) | 2.94µM* | -8.9 | -3.7% | -11.3% | ? | 15.8
COc1ccc(Cl)cc1NC(=O)CN(C)C(=O)CCc1nc2ccccc2c(=O)[nH]1 | ? | / | / | / | -21.4% | /
COc1ccc(NC(=O)CN(C)C(=O)c2ccc3ccccc3c2)cc1 | 71.8% | / | / | / | 20.9% | /
O=C(CSc1nnc(-c2ccco2)o1)c1ccc(O)cc1O | 17.7% | -7.0 | / | 2.9% | 0.0% | 7.9
Cc1ccc(C)c(N2CCN(C(=O)CCC(=O)Nc3nnc(C(F)(F)F)s3)CC2)c1 | ? | 3.1 | -21.6% | / | 3.0% | -1.2
c1cncc(CNCc2cccnc2)c1 | / | / | 3.2% | / | / | /
COc1ccc(C2CC(=O)c3c(O)cc(O[C@H]4OC(COC5OC(C)C(O)C(O)[C@@H]5O)C(O)C(O)C4O)cc3O2)cc1O (some centres undefined) | / | / | / | -0.7% | / | /
Cc1cccc(Nc2nnc(SC(C)C(=O)NC3CC3)s2)c1 (centres undefined) | 10.4µM* | / | / | / | 13.1µM* | /
COc1ccc(NC(=O)CCN2CCN(Cc3ccccc3)CC2)c(OC)c1 | 48.0% | / | -0.1% | -1.5% | ? | 0.5
COc1ccc(N/C=C\C(=O)c2ccc3c(c2)OCO3)cc1 | / | 87.7* | -138.5% | -12.8% | 288.8% | 63.2*
CC1(c2ccccc2)CC(C)(C)N(C(=O)CSc2nnc(N)s2)c2ccccc21 (centres undefined) | 5.22µM* | -10.4 | -7.7% | -2.2% | ? | -6.4
Cc1ccc(-c2ccc(=O)n(CC(=O)NCC3COCCO3)n2)cc1 (centres undefined) | 48.7% | -0.7 | 4.3% | / | 33.8% | 2.5
CCN(Cc1ccccc1)C(=O)CCNS(=O)(=O)c1cc(Br)cnc1N | 36.6% | -3.6 | 2.2% | / | 13.1µM* | 5.9
O=C(Nc1ccc2[nH]ccc2c1)c1ccccc1 | 472.3% | 31.6 | 2.4% | -8.4% | 163.9% | 26.6*
Cc1cc(S(=O)(=O)N2CCCOC2CNC(=O)C(=O)NCCc2ccco2)ccc1F (centres undefined) | 8.28µM* | -5.2 | 9.3% | / | -11.6% | 6.2
COc1ccccc1OCCCn1cc(C(C)=O)c2ccccc21 | 6.1% | 19.0 | -9.7% | -7.4% | ? | 9.2
OC(CC#CCN1CCCCCC1)(c1ccccc1)C1CCCC1 (centres undefined) | 2.94µM* | -10.6 | -6.0% | ? | ? | -3.6
COc1ccccc1NS(=O)(=O)c1cc(NC(=O)c2ccco2)ccc1N1CCOCC1 | 10.4µM* | -4.2 | / | -0.6% | ? | 9.1
O=[N+]([O-])c1ccc2c(c1)S(=O)c1ccccc1-2 (centres undefined) | ? | -14.0 | -0.3% | 4.6% | 8.28µM* | -1.1
COCCNc1nc(C(C)(C)C)nc2c1nnn2Cc1ccccc1Cl | 41.8% | 8.2 | -4.7% | -0.3% | 8.28µM* | -0.5
COc1c(C)cc(C(=O)C2CCCN(Cc3cccc(O)c3)C2)cc1C (centres undefined) | 0.7% | -0.5 | -12.9% | 11.7% | 11.7µM* | -2.8
CC(=O)c1cccc(NC(=O)c2ccoc2C)c1 | -4.0% | 25.4 | -5.9% | -2.5% | 24.4% | 6.9
[O-]/[N+](=C\c1ccc(F)cc1)c1ccccc1 | / | 5.9 | -16.9% | -23.5% | 33.2% | 18.0*
SMILES | Pf growth 96h | Shiga inhibitor | NS1 inh | FBPA Giardia inh | Pf growth 48h | Cycloheximide cs
Cc1c(Br)c([N+](=O)[O-])nn1CC(=O)NCC1CCCO1 (centres undefined) | 21.9% | -11.3 | -0.3% | 5.1% | 12.4% | -3.8
Cc1ccccc1-n1c(SCC(=O)c2c(N)n(C)c(=O)n(C)c2=O)nnc1-c1cccnc1 | -15.3% | -10.2 | 3.1% | -5.0% | -8.5% | -4.7
C=CCN1CCN(C(=O)c2ccc(-c3ccccc3)cc2)CC1 | 1.31µM* | -6.1 | -15.4% | 2.9% | 11.6% | -3.1
COC(=O)N1CCC2(CCCN(C(=O)Nc3cccc(F)c3)C2)CC1 | / | / | / | 4.8% | / | /
C[N+](C)(C)CCOC(=O)C(O)(c1ccccc1)c1ccccc1 | 10.7µM* | / | / | / | -0.2% | /
COc1ccc(S(=O)(=O)Nc2cc(OC)cc3cccnc23)cc1 | / | -12.4 | / | -9.4% | / | -0.8
COCc1cc(C)nc2sc(C(=O)Nc3ccc(OC)cc3)c(N)c12 | ? | 84.5 | 8.5% | -2.0% | 59.4% | 28.6*
CCC(C(=O)Nc1ccccc1F)n1nc(C)c2c(C)n(-c3ccccc3)nc2c1=O (centres undefined) | 14.7µM* | -5.3 | 9.3% | 4.9% | ? | -0.8
Cc1cc(C)c2c(N)c(C(=O)Nc3nccs3)sc2n1 | 178.5% | -2.1 | -68.1% | -15.6% | 67.0% | 11.4
CCCN(CC1CCCO1)C(=O)c1cc(COc2cccc(OC)c2)on1 (centres undefined) | 123.5% | 26.3 | -22.4% | / | ? | 14.5*
Cc1ncsc1CCOC(=O)c1ccc(N2CCOCC2)c([N+](=O)[O-])c1 | -4.8% | 57.7 | / | -2.8% | -25.2% | 27.3
Cc1cc(=O)n2nc(N3CCCC3C(=O)Nc3ccc(C(C)C)cc3)sc2n1 (centres undefined) | -22.4% | -1.8 | 23.5% | -3.8% | -9.3% | -0.7
COCc1cc(CN(C)C(=O)C2CCC(=O)N(Cc3cccc(OC)c3)C2)[nH]n1 (centres undefined) | 9.28µM* | 3.7 | -2.8% | / | 0.9% | -4.2
CCCc1c(C)nc(N2CCN(c3ccccc3OC)CC2)[nH]c1=O | -6.4% | -12.6 | -0.5% | 0.6% | 3.2% | -2.5
Oc1c(Br)cc(Br)cc1/C=N/NC(=S)N[C@H]1CC2C=CC1C2 (some centres undefined) | ? | 7.0 | -0.5% | ? | ? | 9.8
O=C(c1ccc(CNS(=O)(=O)c2ccc(Br)cc2)cc1)N1CCC2(CC1)OCCO2 | ? | -1.1 | -4.4% | 6.1% | ? | -6.4
COCc1cc(C)nc2sc(C(=O)Nc3nccs3)c(N)c12 | 140.4% | 50.4 | -57.0% | -16.1% | / | 41.9*
